Data on 14 compounds can be found in PubChem BioAssay (Tox21).

The nature of assay [1]: qHTS assay to identify small molecule antagonists of the glucocorticoid receptor (GR) signaling pathway - cell viability counter screen (AID 720693; note: nearly all actives have a fitted effect of over 55% in size; note: potency is the fitted concentration of half-maximal effect). (qHTS replaces the single test concentration by a dilution series.)
Assay [2] in a line: qHTS assay for identifying genotoxic compounds that show differential cytotoxicity against isogenic chicken DT40 cell lines with known DNA damage response pathways - wild type cell line (AID 743012). Note: nearly all actives have a fitted effect of over 60% in size. Note: potency is the fitted concentration of half-maximal effect. The procedure, abridged:
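Viability by ATP luminescence (CellTiter-Glo, 30 min RT) after 40 h compound treatment at 37 C/5% CO2, using 300 parental DNA repair-proficient DT40 cells per well.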

Assay [3] is described as follows: qHTS assay for identifying genotoxic compounds that show differential cytotoxicity against isogenic chicken DT40 cell lines with known DNA damage response pathways - Rev3 mutant cell line (AID 743014). Note: nearly all actives have a fitted effect of over 55% in size. Note: potency is the fitted concentration of half-maximal effect.
Assay [4] is described as follows: qHTS assay for identifying genotoxic compounds that show differential cytotoxicity against isogenic chicken DT40 cell lines with known DNA damage response pathways - Rad54/Ku70 mutant cell line (AID 743015). Note: nearly all actives have a fitted effect of over 60% in size. Note: potency is the fitted concentration of half-maximal effect.
Assay [5] can be described thus: qHTS assay to identify small molecule antagonists of the androgen receptor (AR) signaling pathway - cell viability counter screen (AID 743033; note: nearly all actives have a fitted effect of over 45% in size; note: potency is the fitted concentration of half-maximal effect).
A short description of assay [6]: qHTS assay to identify small molecule antagonists of the androgen receptor (AR) signaling pathway using the MDA cell line - cell viability counter screen (AID 743041; note: nearly all actives have a fitted effect of over 45% in size; note: potency is the fitted concentration of half-maximal effect). The method in brief: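 Cytotoxicity counter screen: MDA-kb2 AR-luc cells, compound + R1881, 16 h, 37C, 0% CO2; CellTiter-Fluor added at 15.5 h, fluorescence read after 30 min.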
A short description of assay [7]: qHTS assay to identify small molecule antagonists of the thyroid receptor (TR) signaling pathway - cell viability counter screen (AID 743064). Note: nearly all actives have a fitted effect of over 50% in size. Note: potency is the fitted concentration of half-maximal effect. The procedure, abridged:
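In rat pituitary GH3.TRE-Luc reporter cells co-exposed to compound and 1 nM T3 for 23.5 h, cytotoxicity was assessed with CellTiter-Fluor in the same wells, read by fluorescence.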

Assay [8] relates to thyroid hormone receptor (rat, GH3 cells). The assay is described as follows: qHTS assay to identify small molecule agonists of the thyroid receptor (TR) signaling pathway (AID 743066; calls by dose curve).
The nature of assay [9]: qHTS assay to identify small molecule antagonists of the estrogen receptor alpha (ER-alpha) signaling pathway - cell viability counter screen (AID 743074; calls by dose curve;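 note: HEK293 cells carrying ER-alpha-UAS-bla reporter stimulated with 17beta-estradiol; nearly all actives have a fitted effect of over 45% in size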).
Assay [10] in a line: qHTS assay to identify small molecule antagonists of the estrogen receptor alpha (ER-alpha) signaling pathway using the BG1 cell line - cell viability counter screen (AID 743081).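 Note: compound given together with 17beta-estradiol as the ER stimulus; nearly all actives have a fitted effect of over 45% in size.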 Note: potency is the fitted concentration of half-maximal effect.
Another assay has as its target Aromatase (Homo sapiens) (UniProt P11511). Kind of assay: qHTS assay to identify aromatase inhibitors (AID 743083). Note: nearly all actives have a fitted effect of over 55% in size. Note: potency is the fitted concentration of half-maximal effect.
Assay [11] is described as follows: qHTS assay to identify small molecule antagonists of the thyroid receptor (TR) signaling pathway (AID 743065). Note: nearly all actives have a fitted effect of over 55% in size. Note: potency is the fitted concentration of half-maximal effect. The procedure, abridged: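 GH3.TRE-Luc rat pituitary cells (two TREs driving luciferase) were dosed with compound, then stimulated with 1 nM T3 (final) for 23.5 h at 37 C. ONE-Glo luminescence was the read-out, with CellTiter-Fluor fluorescence as the cytotoxicity counter-screen.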

Assay [12] has as its target Estrogen receptor (Homo sapiens) (UniProt P03372). The assay is described as follows: qHTS assay to identify small molecule agonists of the estrogen receptor alpha (ER-alpha) signaling pathway (AID 743075; calls by dose curve;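 note: HEK293 GripTite cells with ER-alpha and UAS-driven beta-lactamase reporter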; note: potency is the fitted concentration of half-maximal effect).
Assay [13] has the same target. Kind of assay: qHTS assay to identify small molecule agonists of the estrogen receptor alpha (ER-alpha) signaling pathway using the BG1 cell line (AID 743079). Note: nearly all actives have a fitted effect of over 20% in size. Note: potency is the fitted concentration of half-maximal effect.
Assay [14] can be described thus: qHTS assay to identify small molecule antagonists of the estrogen receptor alpha (ER-alpha) signaling pathway using the BG1 cell line (AID 743080; calls by dose curve;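 note: BG1 cells stimulated with 17beta-estradiol alongside compound; nearly all actives have a fitted effect of over 25% in size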; note: potency is the fitted concentration of half-maximal effect). The method in brief: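 Luciferase inhibition measured with ONE-Glo after 30 min at RT in BG1Luc4E2 cells given test compounds and 17beta-estradiol for 21.5 h at 37 C; CellTiter-Fluor viability read in the same wells beforehand.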

The target of assay [15] is Androgen receptor (Homo sapiens) (UniProt P10275). Kind of assay: qHTS assay to identify small molecule antagonists of the androgen receptor (AR) signaling pathway (AID 743035; active = well fitted inhibition curve with a large enough effect in the signal ratio in the repeat runs, not every such curve was filed as active; inconclusive = weak or mixed curves, or effect the other way; inactive = no such curve, though single readings can be large or run the other way; the % refers to the signal ratio; note: potency is the fitted concentration of half-maximal effect). The method in brief: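 Antagonist mode: AR-bla HEK293 cells co-treated with test compounds and agonist R1881 for 16 h at 37C, 5% CO2. Beta-lactamase activity read as FRET fluorescence after 2 h room-temperature substrate loading.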

Assay [16] shares this target. Kind of assay: qHTS assay to identify small molecule agonists of the androgen receptor (AR) signaling pathway using the MDA cell line (AID 743040; note: nearly all actives have a fitted effect of over 20% in size). Particulars: MDA-kb2 AR-luc cells, MMTV luciferase, 16 h; activity change: at 70.3 µM (top of the series), stronger effect = higher value. The procedure, abridged: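 Luciferase read-out, ONE-Glo, 30 min RT. Cells: MDA-kb2 AR-luc, MMTV promoter with AR and GR response elements. Compound exposure 16 h, 37C, 0% CO2, after 5 h pre-incubation. qHTS agonist mode.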

For assay [17] the target is unchanged. The assay is described as follows: qHTS assay to identify small molecule antagonists of the androgen receptor (AR) signaling pathway using the MDA cell line (AID 743042; note: nearly all actives have a fitted effect of over 55% in size; note: potency is the fitted concentration of half-maximal effect). The procedure, abridged:
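MDA-kb2 breast carcinoma cells carrying MMTV-luciferase (AR/GR responsive) were co-treated with compounds and the agonist R1881 for 16 h at 37C. Inhibition read as ONE-Glo luminescence; CellTiter-Fluor fluorescence measured in parallel for cytotoxicity.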

Assay [18] has the same target. The assay is described as follows: qHTS assay to identify small molecule agonists of the androgen receptor (AR) signaling pathway (AID 743036; active = well fitted activation curve with a large enough effect in the signal ratio in the repeat runs, with a control signal flat, not every such curve was filed as active; inconclusive = weak or mixed curves, or effect the other way; inactive = no such curve, though single readings can be large or run the other way; the % refers to the signal ratio). The procedure, abridged: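 Cell-based FRET reporter assay: HEK293 line with a UAS-beta-lactamase construct, compounds added in DMSO, 16 h exposure at 37C, then 2 h substrate step at room temperature and fluorescence intensity read.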

In assay [19] the target is Estrogen receptor (Homo sapiens) (UniProt P03372). Kind of assay: qHTS assay to identify small molecule antagonists of the estrogen receptor alpha (ER-alpha) signaling pathway (AID 743069; active = well fitted curve in the direction sought with a large enough effect in the signal ratio in the repeat runs, not every such curve was filed as active; inconclusive = weak or mixed curves, or effect the other way; inactive = no such curve, though single readings can be large or run the other way; the % refers to the signal ratio). The method in brief: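 Beta-lactamase FRET fluorescence is read after 2 hr at room temperature with LiveBLAzer B/G substrate. Before that, ER-alpha-bla HEK293 cells sit 4 hr after plating, then receive compound plus 17beta-estradiol and incubate 18 hr at 37C.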

Several values for one entry are separate records, joined by “and”; a condition that tells them apart may be missing. Equal values may be shown once. Some structures have more than one record in an assay (separate samples or runs), and their calls can disagree. Activity calls are given as the source filed them. Unless noted, calls come from the whole dose curve; as a rule, active = well fitted curve in the direction sought with a large enough effect in the repeat runs; inconclusive = weak or mixed curves; inactive = no such curve, though single readings can be large; an effect the other way counts as inactive or inconclusive.

Chain of Aromatase (Homo sapiens) (P11511 whole entry, looked up): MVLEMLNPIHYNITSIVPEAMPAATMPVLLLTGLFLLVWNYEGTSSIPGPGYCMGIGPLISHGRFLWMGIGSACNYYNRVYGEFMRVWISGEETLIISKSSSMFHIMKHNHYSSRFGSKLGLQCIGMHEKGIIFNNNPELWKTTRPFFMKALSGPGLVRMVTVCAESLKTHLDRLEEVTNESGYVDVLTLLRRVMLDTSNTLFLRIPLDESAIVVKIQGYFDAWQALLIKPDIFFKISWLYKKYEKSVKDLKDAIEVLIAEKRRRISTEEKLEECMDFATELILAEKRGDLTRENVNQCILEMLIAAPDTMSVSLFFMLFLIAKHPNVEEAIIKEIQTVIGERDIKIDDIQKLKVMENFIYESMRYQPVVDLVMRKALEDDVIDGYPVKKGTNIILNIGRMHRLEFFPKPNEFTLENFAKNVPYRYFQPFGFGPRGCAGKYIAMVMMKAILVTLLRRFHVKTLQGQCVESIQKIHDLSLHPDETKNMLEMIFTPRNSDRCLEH
Chain of Estrogen receptor (Homo sapiens) (P03372 whole entry, looked up): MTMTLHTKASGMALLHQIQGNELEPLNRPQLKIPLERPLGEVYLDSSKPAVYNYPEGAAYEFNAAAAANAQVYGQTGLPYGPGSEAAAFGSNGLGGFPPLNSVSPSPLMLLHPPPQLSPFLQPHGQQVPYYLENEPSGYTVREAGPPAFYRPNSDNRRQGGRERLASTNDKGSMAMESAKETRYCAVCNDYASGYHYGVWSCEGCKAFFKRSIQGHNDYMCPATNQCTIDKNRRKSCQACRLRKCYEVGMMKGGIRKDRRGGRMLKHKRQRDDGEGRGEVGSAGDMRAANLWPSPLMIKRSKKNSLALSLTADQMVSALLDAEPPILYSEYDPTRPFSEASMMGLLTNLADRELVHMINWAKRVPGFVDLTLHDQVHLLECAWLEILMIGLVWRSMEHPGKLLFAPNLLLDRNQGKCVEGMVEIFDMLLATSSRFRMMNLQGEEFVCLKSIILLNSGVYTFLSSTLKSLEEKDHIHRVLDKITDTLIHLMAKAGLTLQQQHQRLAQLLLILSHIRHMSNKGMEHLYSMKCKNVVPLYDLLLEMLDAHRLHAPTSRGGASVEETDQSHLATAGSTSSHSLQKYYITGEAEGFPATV
Chain of Androgen receptor (Homo sapiens) (P10275 whole entry, looked up): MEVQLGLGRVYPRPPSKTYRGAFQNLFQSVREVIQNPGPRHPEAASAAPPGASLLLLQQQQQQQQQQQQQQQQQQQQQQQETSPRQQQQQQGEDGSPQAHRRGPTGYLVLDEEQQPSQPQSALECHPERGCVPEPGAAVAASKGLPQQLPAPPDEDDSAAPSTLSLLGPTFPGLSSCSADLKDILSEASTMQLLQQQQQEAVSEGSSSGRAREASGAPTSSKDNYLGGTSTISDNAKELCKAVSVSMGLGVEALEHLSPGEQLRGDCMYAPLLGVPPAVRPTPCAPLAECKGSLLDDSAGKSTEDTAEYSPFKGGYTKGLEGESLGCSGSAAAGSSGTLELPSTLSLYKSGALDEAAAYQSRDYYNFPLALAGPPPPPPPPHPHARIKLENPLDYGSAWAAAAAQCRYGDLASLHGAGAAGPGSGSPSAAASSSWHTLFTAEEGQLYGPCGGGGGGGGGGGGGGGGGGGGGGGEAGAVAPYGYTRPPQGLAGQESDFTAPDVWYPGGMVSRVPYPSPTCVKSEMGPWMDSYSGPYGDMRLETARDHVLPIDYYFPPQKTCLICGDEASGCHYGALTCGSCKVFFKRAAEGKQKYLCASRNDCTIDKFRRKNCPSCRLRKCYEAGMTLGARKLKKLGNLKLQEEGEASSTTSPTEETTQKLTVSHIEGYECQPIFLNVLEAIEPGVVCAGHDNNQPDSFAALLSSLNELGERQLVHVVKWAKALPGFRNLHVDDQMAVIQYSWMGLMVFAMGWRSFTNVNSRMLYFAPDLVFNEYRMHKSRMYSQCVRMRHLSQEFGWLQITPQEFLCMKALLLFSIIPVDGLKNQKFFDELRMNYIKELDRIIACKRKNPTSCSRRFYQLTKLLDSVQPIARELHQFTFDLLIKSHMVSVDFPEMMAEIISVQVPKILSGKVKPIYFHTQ

For the compound `O=C(CCl)c1ccccc1`, the Potency entry in [1], in [5], in assay [6], in [8], in assay [9] and in assay [10] was “inactive” in each case. Besides, the Potency entry with Aromatase (Homo sapiens) was “inactive”. Further, the Potency entry in assay [2] was “inactive and 68.6 µM (active)”; in assay [3], 54.5 µM (active); in assay [4] it was 61.1 µM (active); in [7], “inactive and 68.6 µM (active)”.
For the compound `CCCCN(CCCC)N=O`, the Potency result in assay [1], in assay [2], in assay [3], in [5], in assay [6] and in assay [7] was “inactive” throughout. For the same compound, the Potency result in [11], in [8], in assay [9], in [12], in [13] and in [14] was “inactive” in each case. The Potency entry (in [10]; in the assay with Aromatase (Homo sapiens)) was “inactive” throughout.
Take `COP(=S)(OC)Oc1cc(Cl)c(Cl)cc1Cl`: the Potency result in assay [1], in assay [2], in assay [3], in [5], in [15] and in assay [16] was “inactive” each time. For the same compound, the Potency result in [6], in assay [17], in assay [7], in assay [11], in [8] and in [9] was “inactive” each time. Moreover, the Potency entry (in assay [12]; in [13]; in [14]; in assay [10]; with Aromatase (Homo sapiens)) was “inactive” each time.
`O=C(O)CC[N+](=O)[O-]`: the Potency entry in [1], in [3], in assay [5], in [15], in assay [18] and in assay [16] was “inactive” each time. Also, the Potency entry in [6], in [17], in [7], in [11], in assay [8] and in [9] was “inactive” each time. For the same compound, the Potency result (in [10]; in the assay with Aromatase (Homo sapiens)) was “inactive” each time. The Potency in assay [2] is 70.8 µM (active) and inactive.
Take `C#CCOS(=O)OC1CCCCC1Oc1ccc(C(C)(C)C)cc1` (stereo not given): the Potency in assay [1] is 21.9 µM (active); in assay [2] it was 6.12 µM (active) and 2.73 µM (active); in assay [3], 3.86 µM (active) and 2.17 µM (active); in [4], 4.33 µM (active) and 2.43 µM (active); in [5] it was 174 nM (active) and 1.74 µM (active); in assay [6], 4.33 µM (active). Also, the Potency in assay [7] is 6.86 µM (active); in assay [11], 4.33 µM (active); in assay [12] it was “inactive and 2.75 µM [inconclusive] (active)”; in [14], 9.7 µM (active); in assay [10] it was 27.3 µM (active); with Aromatase (Homo sapiens) it was 15.4 µM (active) and 6.86 µM (active). The Potency result in assay [8] was “inactive”.
Take `CCc1cccc(CC)c1N(COC)C(=O)CCl`: the Potency entry in [1], in assay [5], in [18], in assay [16], in assay [6] and in [7] was “inactive” each time. The Potency entry in [8], in assay [9], in assay [12], in assay [13], in [14] and in assay [10] was “inactive” each time. Also, the Potency in assay [2] was 19.3 µM (active); in assay [3], 5.91 µM (active) and 5.45 µM (active); in assay [15], 26.7 µM (active) and 38.9 µM (active); in [17] it was 61.1 µM (active); in assay [11], 54.5 µM (active); in the assay with Aromatase (Homo sapiens) it was 61.1 µM (active).
In the case of `NNC(N)=S`, the Potency entry in [1], in assay [7], in assay [11], in assay [8], in assay [19] and in [12] was “inactive” throughout. Moreover, the Potency entry in assay [13], in assay [14] and in assay [10] was “inactive” each time. In addition, the Potency in assay [2] was 28.4 µM (active); in assay [3] it was 20.1 µM (active); in assay [4] it was 28.4 µM (active); in [5], 14.3 µM (active); in the assay with Aromatase (Homo sapiens), 50.4 µM (active) and inactive.
In the case of `N#CC(Br)Br`, the Potency result in assay [1], in [2], in assay [3], in [5], in assay [6] and in [7] was “inactive” each time. Besides, the Potency entry in assay [11], in assay [8], in assay [19], in assay [9], in assay [12] and in assay [13] was “inactive” in each case. The Potency result (in assay [14]; in assay [10]; in the assay with Aromatase (Homo sapiens)) was “inactive” throughout.
On to `CC(O)CCO` (stereo not given), for which the Potency result in [1], in assay [2], in assay [4], in [5], in assay [6] and in assay [7] was “inactive” each time. The Potency entry (in [11]; in assay [8]; in assay [9]; in assay [10]; with Aromatase (Homo sapiens)) was “inactive” throughout. Also, the Potency result in assay [3] was “inactive and 68.6 µM (active)”.
In the case of `CCCCCCCCC(=O)NCc1ccc(O)c(OC)c1`, the Potency entry in assay [1], in [2], in assay [5], in assay [6], in [7] and in assay [8] was “inactive” throughout. Besides, the Potency entry (in assay [9]; in assay [12]; in assay [13]; in [14]; in assay [10]; with Aromatase (Homo sapiens)) was “inactive” throughout. For the same compound, the Potency entry is “inactive and 68.6 µM (active)” in assay [3]; 54.5 µM (active) in assay [11].
Consider `Nc1ccc(-c2ccccc2)cc1`, for which the Potency entry in assay [1], in assay [5], in [6], in [7], in assay [11] and in [8] was “inactive” throughout. In addition, the Potency entry (in assay [9]; in [12]; in assay [10]; with Aromatase (Homo sapiens)) was “inactive” each time. Moreover, the Potency result in assay [2] was “inactive and 54.5 µM (active)”; in assay [3] it was “inactive and 54.5 µM (active)”; in assay [13], 25 nM (active) and 10.9 µM (active).
For the compound `CC(C)NC(C)C`, the Potency result in assay [1], in assay [2], in assay [3], in [5], in [6] and in assay [7] was “inactive” in each case. Also, the Potency entry in assay [11], in assay [8], in assay [9], in assay [12], in [13] and in assay [14] was “inactive” throughout. The Potency entry (in [10]; with Aromatase (Homo sapiens)) was “inactive” each time.
For `S=C1NCCN1`, the Potency entry in [1], in [2], in assay [3], in assay [4], in assay [5] and in [6] was “inactive” in each case. Besides, the Potency entry (in assay [11]; in assay [8]; in assay [9]; in assay [10]; with Aromatase (Homo sapiens)) was “inactive” each time.
For `CC(C)=CC1C(C(=O)OCc2coc(Cc3ccccc3)c2)C1(C)C` (stereo not given), the Potency entry in assay [1], in assay [5], in [6], in assay [7], in assay [8] and in [9] was “inactive” in each case. In addition, the Potency result (in assay [12]; in assay [13]; in assay [14]; in [10]; with Aromatase (Homo sapiens)) was “inactive” each time. Besides, the Potency entry in assay [2] was “inactive and 38.5 µM (active)”; in assay [3], “inactive and 54.4 µM (active)”; in assay [4], “inactive and 43.2 µM (active)”.
